Results as given in PubChem BioAssay (NCI).
Compounds without any hit were thinned out: in the full panel of roughly 83,000, 20% have a hit.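 The endpoint reported here, percent growth, reads 100 for growth as untreated, 0 for no net growth and -100 for all cells dead.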 Values without a mark were called inactive. The source made the active and inactive calls. Rule for the calls: active = growth percent below 10; inactive = the rest.

Tested on: HL-60(TB) leukemia
Assay: NCI-60 one-dose screen, 48 h (100 = growth as untreated, 0 = no growth, -100 = all killed)
Conditions: 10 µM unless noted

SMILES	growth
CC(C)(C)n1nc(C2CC2)c(Br)c1NC(=O)c1ccccc1F	104%
CC(=O)c1ccc2oc(=O)n(Cc3ccc(C#N)cc3)c(=O)c2c1	109%
Cc1cc(N2CCCCCC2)nc(NC2CCCC(Nc3ccnc4cc(Cl)ccc34)C2)n1 (stereo not drawn)	-71.3% (active)
